The test system of assay [1] is Wnt5a (protein binding on small-molecule microarray). Briefly: small molecules binding Wnt5a protein – biophysical, small-molecule microarray, 635/667 nm fluorescence, primary screen (AID 1142).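 Further: fluorescence read at 667 nm with signal to noise per printed feature.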 The settings on record: 635 nm fluorescence, higher = more signal.
Assay [2] can be described thus: ATP-based viability of Huh7 replicon cells – cell-based, CellTiter-Glo luminescence, basal, 48 h, cytotoxicity control for HCV replication inhibitor project, primary screen (AID 1143).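 Further: Huh7 hepatoma cells carrying a hepatitis C replication reporter with no stimulus; test concentration not given here.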 The settings on record: higher = more signal, called active from +8 up or from −8 down.
Assay [3] in a line: Pseudomonas biofilm growth suppression – PAO1 strain, BacTiter-Glo luminescence, LB-PBS, primary screen (AID 1144). The settings on record: P. aeruginosa PAO1 biofilm, 12 h, higher = more signal.
A short description of assay [4]: basal CRE-LacZ reporter activity in PC12 – cell-based, unstimulated, primary screen (AID 1145). The settings on record: no forskolin, luminescence, 4.5 h, higher = more signal, called active from +8 up or from −8 down.
Assay [5] in a line: forskolin-driven CRE-LacZ activity in PC12 – cell-based, CRE-LacZ reporter, forskolin-stimulated, primary screen (AID 1146).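 Further: PC12 cells with 6xCRE LacZ reporter stimulated by forskolin 10 µM; beta-galactosidase reporter signal reflecting CREB driven transcription.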 The settings on record: luminescence, 4.5 h, higher = more signal, called active from +8 up or from −8 down.
Assay [6] addresses Streptavidin (Streptomyces avidinii) (UniProt P22629). Briefly: compounds binding control protein streptavidin – biophysical, small-molecule microarray, 635/667 nm fluorescence, artefact control for SMM compound annotation, primary screen (AID 1147).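 Further: signal reflects streptavidin binding to arrayed compounds as a control protein.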 Particulars: higher = more signal.
Assay [7] is described as follows: probe aInhba binding on compound microarray – biochemical, small-molecule microarray, 635/667 nm fluorescence, primary screen (AID 1148).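 Further: score merges 667nm spot fluorescence with signal-to-noise for antibody binding to printed compounds.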 The settings on record: higher = more signal.
The target of assay [8] is Torsin-1A (Homo sapiens) (UniProt O14656). In words: TOR1A wild-type binding on microarray – cell lysate, small-molecule microarray, lysate, 635/667 nm, primary screen (AID 1149). Particulars: COS7 hTOR1A-WT lysate, 635 nm fluorescence, higher = more signal.
The target is the same in assay [9]. In words: torsin A mutant lysate binding on microarrays – cell lysate, small-molecule microarray, COS7 lysate, 635/667 nm fluorescence, primary screen (AID 1150).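 Further: score pools 667 nm emission and signal to noise measuring lysate protein binding.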 Particulars: COS7 hTOR1A mutant lysate, 635 nm fluorescence, higher = more signal.
Assay [10] concerns Sonic hedgehog protein (Shh). Briefly: Sonic hedgehog microarray binding compounds – biochemical, small-molecule microarray, 635/667 nm fluorescence, primary screen (AID 1151).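 Further: Shh protein binding to compounds spotted on small-molecule microarray slides; score combines spot fluorescence intensity with signal-to-noise across triplicate slides.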 The settings on record: 635 nm fluorescence, higher = more signal.

Active and inactive are the calls of the source. Unless noted, how the calls were made is not given here.

Sequence of Torsin-1A (Homo sapiens) (O14656 whole entry, looked up): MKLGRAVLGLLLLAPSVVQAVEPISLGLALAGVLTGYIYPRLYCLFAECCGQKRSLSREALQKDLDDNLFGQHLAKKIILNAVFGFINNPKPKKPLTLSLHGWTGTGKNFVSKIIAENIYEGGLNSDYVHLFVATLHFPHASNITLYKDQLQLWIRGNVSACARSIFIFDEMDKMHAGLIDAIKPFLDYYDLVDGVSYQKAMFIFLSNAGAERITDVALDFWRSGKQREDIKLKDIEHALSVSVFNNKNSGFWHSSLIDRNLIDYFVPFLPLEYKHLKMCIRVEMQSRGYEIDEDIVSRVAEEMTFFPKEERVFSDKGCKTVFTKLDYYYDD
Sequence of Streptavidin (Streptomyces avidinii) (P22629 whole entry, looked up): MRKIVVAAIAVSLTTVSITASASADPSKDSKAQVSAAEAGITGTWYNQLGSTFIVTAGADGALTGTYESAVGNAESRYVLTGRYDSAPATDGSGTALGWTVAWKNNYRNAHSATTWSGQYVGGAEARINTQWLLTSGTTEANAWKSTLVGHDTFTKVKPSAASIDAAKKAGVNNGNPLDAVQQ

In the case of `O=C1C2C=CC(C(O)c3cccc4ccccc34)N(n3cnnc3)C2C(=O)N1Cc1ccccc1` (stereo not given), the composite z-score is 1.24 in assay [1]; 0.225 in [6]; 1.28 in assay [7]; 0.104 with Torsin-1A (Homo sapiens) [8]; -0.0432 in the assay with Torsin-1A (Homo sapiens) [9]; 0.177 in assay [10]. Further, the z-score is 0.251 (inactive) in assay [2], 0.878 (inactive) in [3], 0.425 (inactive) in [4] and 0.972 (inactive) in [5].

Regarding `CC(C)[C@H]1COC(=O)N1C(=O)[C@H]1[C@@H](c2ccccc2)N(c2ccccc2)O[C@@H]1C`, the composite z-score in assay [1] is 0.138; in assay [6], 0.465; in [7], -0.0989; with Torsin-1A (Homo sapiens) [8], 0.167; with Torsin-1A (Homo sapiens) [9], 0.624; in assay [10], 0.506. Moreover, the z-score was -0.917 (inactive) in assay [2], -1.33 (inactive) in [3], 0.493 (inactive) in assay [4] and -0.688 (inactive) in [5].

As to `CCN(CC)c1ccc(N2CC=CC34O[C@@H]5/C=C\CCCOC(=O)C5[C@H]3C(=O)N(CCCO)[C@@H]4C2=O)cc1` (stereo not given in full), the composite z-score in [1] was -0.674; in assay [6], -1.12; in [7] it was -0.157; in the assay with Torsin-1A (Homo sapiens) [8], -1.94; in the assay with Torsin-1A (Homo sapiens) [9], -1.45; in [10], -0.18. Moreover, the z-score in assay [2] was 0.273 (inactive); in [3], 2.24 (inactive); in [4], -0.212 (inactive); in [5], -0.473 (inactive).

On to `CCOC(=O)C=Cc1cccc(OC)c1O`, for which the composite z-score in [1] was -0.811; in assay [6], -0.432; in assay [7], -0.13; with Torsin-1A (Homo sapiens) [8], -0.146; with Torsin-1A (Homo sapiens) [9], 0.141; in assay [10] it was -0.8. Also, the z-score in [2] was -4.11 (inactive); in assay [3] it was 1.91 (inactive); in [4] it was 0.182 (inactive); in assay [5] it was -0.791 (inactive).

`CN(C)CCCC[C@@H]1NC(=O)[C@@H]2C[C@H](C(=O)NCc3ccc(F)cc3)[C@H](c3cccc(OCCO)c3)N2C1=O`: the composite z-score in [1] is 0.584; in assay [6] it was -0.0899; in assay [7], 0.374; with Torsin-1A (Homo sapiens) [8], 1.27; in the assay with Torsin-1A (Homo sapiens) [9], 1.12; in [10], 2.06. Also, the z-score in assay [2] is -0.267 (inactive); in [3], -0.824 (inactive); in assay [4] it was 0.423 (inactive); in assay [5], -1.18 (inactive).

Take `C[C@H]1C2[C@H](Cc3ccccc3)NC(=O)[C@]23C(=O)N[C@H](Cc2ccccc2)C(=O)N[C@H](Cc2ccccc2)C(=O)NC/C=C/CCC/C=C/C3[C@@H]2O[C@]12C` (stereo not given in full): the composite z-score in [1] is 0.127; in assay [6] it was -0.224; in [7], -0.149; with Torsin-1A (Homo sapiens) [8], 0.299; in the assay with Torsin-1A (Homo sapiens) [9] it was 0.225; in assay [10], 0.843. Further, the z-score was -2 (inactive) in assay [2], 0.612 (inactive) in assay [3], 1.3 (inactive) in assay [4] and -0.696 (inactive) in assay [5].

As for `CCCNC(=O)[C@@]1(c2ccc([N+](=O)[O-])cc2)CC(=O)N(CC23CC4CC(CC(C4)C2)C3)[C@@H]1c1ccc(CO)cc1I`, the composite z-score in assay [1] came to 0.572; in [6] it was 0.131; in assay [7], 0.834; with Torsin-1A (Homo sapiens) [8] it was 0.253; with Torsin-1A (Homo sapiens) [9], 0.55; in assay [10] it was 0.825. The z-score is -5.46 (inactive) in [2], 0.468 (inactive) in assay [3], 0.234 (inactive) in assay [4] and 0.299 (inactive) in assay [5].

Regarding `CCCCCN1CC=CC23O[C@@H]4C=CCCOC(=O)C4[C@H]2C(=O)N(CCCO)[C@@H]3C1=O` (stereo not given in full), the composite z-score is -0.309 in assay [1]; -0.559 in assay [6]; -0.128 in assay [7]; -0.0271 with Torsin-1A (Homo sapiens) [8]; -1.09 in the assay with Torsin-1A (Homo sapiens) [9]; 0.4 in [10]. The z-score in assay [2] was -2.45 (inactive); in [3], -1.06 (inactive); in assay [4] it was -0.492 (inactive); in [5], -0.285 (inactive).

`CN1C(=O)C2C=CC(C(O)c3ccc(Br)cc3)N(Nc3ccccc3)C2C1=O` (stereo not given): the composite z-score in assay [1] was -0.323; in assay [6] it was -0.524; in assay [7], -0.0523; in the assay with Torsin-1A (Homo sapiens) [8], 0.24; in the assay with Torsin-1A (Homo sapiens) [9], 0.828; in assay [10], -1.09. In addition, the z-score is 1.06 (inactive) in [2], -0.595 (inactive) in assay [3], 1.6 (inactive) in assay [4] and 0.127 (inactive) in assay [5].

`C=C(COC)C(=O)CC[C@H](OC(=O)c1cccnc1)c1ccccc1OCCO`: the composite z-score in [1] came out at 0.112; in assay [6], 0.279; in [7], 0.0705; in the assay with Torsin-1A (Homo sapiens) [8], 0.519; with Torsin-1A (Homo sapiens) [9], 0.698; in assay [10] it was 1.63. The z-score in [2] is -2.22 (inactive); in assay [3] it was -0.201 (inactive); in assay [4], 5.43 (inactive); in assay [5] it was 9.65 (active).

On to `COc1ccc([Si](C)(C)[C@@H]2[C@@H](CCO)O[C@]3(C(=O)N(Cc4cccc(N5CCCCC5=O)c4)c4ccccc43)[C@H]2C)cc1`, for which the composite z-score in assay [1] was -0.0438; in [6] it was -0.276; in assay [7], -0.024; with Torsin-1A (Homo sapiens) [8] it was 0.38; with Torsin-1A (Homo sapiens) [9], 0.965; in assay [10], 1.27. Also, the z-score was -7.9 (inactive) in assay [2], 0.671 (inactive) in assay [3], 15.5 (active) in assay [4] and 0.456 (inactive) in [5].

For `CN(C)CCCC[C@@H]1NC(=O)[C@@H]2C[C@H](C(=O)NCCCCCCN)[C@H](c3ccc(O)cc3)N2C1=O`, the composite z-score in assay [1] stood at 0.346; in assay [6], 1.19; in assay [7] it was 0.554; with Torsin-1A (Homo sapiens) [8] it was 0.613; with Torsin-1A (Homo sapiens) [9], 0.901; in [10], 0.945. Further, the z-score in assay [2] is 0.255 (inactive); in [3], -0.481 (inactive); in assay [4], -0.122 (inactive); in [5], 0.208 (inactive).

`CCCC[C@H]1OB(O)C[C@H]2C1=C(COc1ccccc1)C[C@H]1C(=O)N(Cc3ccccc3)C(=O)[C@H]12`: the composite z-score in [1] is -0.0155; in [6], 1.49; in assay [7], -0.0136; in the assay with Torsin-1A (Homo sapiens) [8] it was -0.518; in the assay with Torsin-1A (Homo sapiens) [9], 0.106; in assay [10], 1.76. For the same compound, the z-score in [2] was -1.72 (inactive); in assay [3] it was -0.375 (inactive); in [4], 1.13 (inactive); in assay [5], -0.208 (inactive).

Turning to `CC(=O)NCCCC[C@@H]1NC(=O)[C@@H]2C[C@H](C(=O)NCc3ccc(F)cc3)[C@H](c3ccc(O)cc3)N2C1=O`, the composite z-score in assay [1] is 0.0547; in [6] it was 0.0542; in [7], -0.176; with Torsin-1A (Homo sapiens) [8], 0.821; with Torsin-1A (Homo sapiens) [9], 0.524; in [10], 1.56. Further, the z-score was -0.395 (inactive) in assay [2], 0.587 (inactive) in assay [3], 0.431 (inactive) in assay [4] and 0.158 (inactive) in assay [5].

For the origin of these results see PubChem BioAssay.
